SMILES strings stand for the structures. Records with an inconclusive call do not appear. Activity calls are given as the source filed them. The call rests on the fitted dose curve; in most records, active means well fitted curve in the direction sought with a large enough effect; inconclusive means small, poorly fitted or top-dose-only effect, or another doubt; inactive means no such curve, though single readings can be large; an effect the other way counts as inactive or inconclusive.

Our source for the Potency and outcome values is PubChem BioAssay (NCATS).

Experiment [1] is described as follows: SW1088 Cancer Cell Toxicity qHTS against the NCATS CANVASS Library (AID 1347350). Further: nearly all actives have a fitted effect of over 75% in size. Further: potency means the concentration at half of the fitted maximal effect. In a few lines:
(§1)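 Step one: seed 1000 cells per well. Step two: incubate 4 h. Step three: add test compounds in 11 concentrations. Step four: culture 72 h, then add CellTiter-Glo and record luminescence after 15min.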
On the technique in general: qHTS replaces the single test concentration by a dilution series.

Experiment [2] is described as follows: A2780 Cisplatin Sensitive Ovarian Cancer Cell Toxicity qHTS against the NCATS CANVASS Library (AID 1347353). Further: nearly all actives have a fitted effect of over 60% in size. Further: potency means the concentration at half of the fitted maximal effect. In a few lines:
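A2780 cells, 750/well, settled 4 h at 37 °C, then treated with an 11-point compound series for 72 h. Viability was read as ATPLite luminescence after 10 min at room temperature, with bortezomib as control.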

Experiment [3] is described as follows: HEK-293 Cancer Cell Toxicity qHTS against the NCATS CANVASS Library (AID 1347355). Further: nearly all actives have a fitted effect of over 65% in size. Further: potency means the concentration at half of the fitted maximal effect. In a few lines: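 Cells at 1000/well were given compound 4 h after plating in an 11-point series. Viability was read by CellTiter-Glo luminescence after 72 h at 37 degrees C.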
Experiment [4] concerns the target Luciferin 4-monooxygenase (Photinus pyralis) (UniProt P08659). The experiment in a line: Firefly luciferase counterscreen qHTS: Assay Interference Panel against the NCATS CANVASS Library (AID 1347363). Further: series mostly up to about 57 µM. A digest of the protocol: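 Purified P. pyralis luciferase was added to compounds (11-point series) preincubated 15 min at room temperature with substrate containing 0.013 mM D-luciferin and 0.013 mM ATP; luminescence was read after 5 min.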
A general note: Counterscreens check selectivity or assay interference.

The nature of experiment [5]: KB-8-5-11 Cancer Cell Toxicity qHTS against the NCATS CANVASS Library (AID 1347364). Further: nearly all actives have a fitted effect of over 75% in size. Further: potency means the concentration at half of the fitted maximal effect. A digest of the protocol: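 KB-8-5-11 cells, 500/well in DMEM + 10% FBS, given compounds in an 11-point series. Incubated 72 h at 37 °C. Viability by CellTiter-Glo luminescence. Confirmation also run with 1 uM tariquidar.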
The nature of experiment [6]: SDT Cancer Cell Toxicity qHTS against the NCATS CANVASS Library (AID 1347365). Further: potency means the concentration at half of the fitted maximal effect; nearly all actives have a fitted effect of over 60% in size. A digest of the protocol: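 SDT dog glioma cells (500/well) exposed to an 11-point compound series for 72 hr at 37C, 5% CO2. Cytotoxicity read as ATP content by CellTiterGlo luminescence; bortezomib titration as control.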
Experiment [7] in a line: qHTS for ATAD5 Agonist screened against the NCATS CANVASS Library (AID 1347367).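 Further: luciferase reporter driven by ATAD5 which rises upon DNA damage.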 A digest of the protocol: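 HEK293T cells stably carrying an ATAD5-controlled luciferase reporter (2000 cells/well) attached for 5 hr, then received compounds in an 11-point series for 16hr at 37C. Luminescence was read after a 30 min room-temperature reagent step.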
Experiment [8] in a line: G06 Cancer Cell Toxicity qHTS against the NCATS CANVASS Library (AID 1347368). Further: nearly all actives have a fitted effect of over 60% in size. Further: potency means the concentration at half of the fitted maximal effect. In a few lines: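 G06 dog glioma cells, 500 per well, exposed 72 hr at 37C, 5% CO2 to compounds in an 11-point series. Cytotoxicity read as ATP content by CellTiterGlo luminescence.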
Experiment [9] in a line: MCF7 Cancer Cell Toxicity qHTS against the NCATS CANVASS Library (AID 1347369). In a few lines: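 MCF7, 500 cells/well; cpds 11-pt qHTS; 72 hr, 37C/5% CO2; CellTiterGlo ATP luminescence.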
A short description of experiment [10]: qHTS for ATAD5 Antagonist screened against the NCATS CANVASS Library (AID 1347370). Further: nearly all actives have a fitted effect of over 65% in size. Further: potency means the concentration at half of the fitted maximal effect. A digest of the protocol:
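HEK293T cells with stably integrated ATAD5-luciferase reporter, 2000/well, 5 h attachment; compounds plus 10 µM 5-fluorouridine, 16 h at 37 °C. Luciferase luminescence read, with CellTiter-Fluor viability read first.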

Experiment [11] in a line: qHTS for Hypoxia signaling pathway (HIF-1) antagonists against the NCATS CANVASS Library (AID 1347374). Further: nearly all actives have a fitted effect of over 60% in size. Further: potency means the concentration at half of the fitted maximal effect. In a few lines:
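HRE-bla ME-180 cells in medium with 0.5% dialyzed FBS received compounds (11-point series) plus CoCl2 (60 uM addition stock) for 17 hrs at 37C. Beta-lactamase activity read with CCF4 (405 nm ex, 460/530 nm em); CellTiter-Glo viability measured in same wells.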

Experiment [12] in a line: qHTS for H2AX Agonists against the NCATS CANVASS Library (AID 1347378). Further: potency means the concentration at half of the fitted maximal effect. A digest of the protocol:
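CHO-K1 cells were plated overnight at 37C, then exposed to compounds (concentration series, 0.76% DMSO final) for 3 hr at 37C. Lysates received Eu-cryptate anti-pH2AX (S139) and d2 anti-H2AX antibodies; after 24 hr at room temperature, TR-FRET 665/620 nm ratio was read.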

A short description of experiment [13]: Inflammasome Signaling qHTS Counterscreen: IL-1-beta AlphaLISA counterscreen against the NCATS CANVASS Library (AID 1347381).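 Further: cell-free check with purified IL-1β in medium and no THP-1 cells; series mostly up to about 57 µM.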 A digest of the protocol:
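Cell-free interference check: compounds added to medium spiked with 4 pg purified IL-1β. Anti-IL-1β acceptor beads (6 ug/mL) with 0.6 nM biotinylated antibody added for 1 h at RT, then streptavidin donor beads (24 ug/mL) for 30 min in the dark. AlphaLISA read at 680/615 nm.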

Experiment [14] is described as follows: Secretion counterscreen for inhibitors of the SERCaMP assay screened against the NCATS CANVASS Library (AID 1347390).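 Further: light from luciferase secreted into medium read as a measure of general secretion.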 Further: potency means the concentration at half of the fitted maximal effect. A digest of the protocol:
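SH-SY5Y cells expressing constitutively secreted GLuc, 1000 cells/well, attached 4 h at 37C, then exposed to compounds (0.001 - 77 uM, 11-pnt series) for 20 h. Coelenterazine added; luminescence read to flag secretory-pathway interferers.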

The nature of experiment [15]: qHTS for activators of Nrf2/ARE signaling pathway screened against the NCATS CANVASS Library (AID 1347391). Further: nearly all actives have a fitted effect of over 60% in size. Further: potency means the concentration at half of the fitted maximal effect. A digest of the protocol: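 ARE-bla HepG2 beta-lactamase reporter cells exposed to compounds for 16 h at 37C; CCF4 substrate 2 h, fluorescence at ex 405 nm, em 460/530 nm. Viability by CellTiter-Glo luminescence.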
The nature of experiment [16]: qHTS for inhibitors of ER calcium dysfunction: SERCaMP assay screened against the NCATS CANVASS Library (AID 1347393). Further: nearly all actives have a fitted effect of over 40% in size. Further: potency means the concentration at half of the fitted maximal effect. A digest of the protocol:
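qHTS in SH-SY5Y reporter cells: 16 h compound pretreatment, 4 h thapsigargin, then secreted Gaussia luciferase measured by luminescence.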

The nature of experiment [17]: qHTS for inhibitors of Wild type Zika virus screened against the NCATS CANVASS Library (AID 1347396).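 Further: ATP luminescence of surviving cells so rescue from viral cell killing; series mostly up to about 46 µM.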 In a few lines: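 Luminescent CellTiter Glo read-out of virus-induced cytotoxicity, 72 h post-infection, in Vero 766 cells. Compounds were tested at 11 concentrations; uninfected, vehicle-treated wells defined 100% inhibition.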
Experiment [18] is described as follows: HPAF-II 12hr Apoptosis Induction qHTS against the NCATS CANVASS Library (AID 1347358). A digest of the protocol: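 HPAF-II cells, 500/well in DMEM + 10% FBS, exposed 12 hours at 37 degrees C to compound (11-point). Caspase-Glo 3/7 added for 15 min at room temperature; luminescence reflects caspase-3/7 activity.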
Experiment [19] can be described thus: J3T Cancer Cell Toxicity qHTS against the NCATS CANVASS Library (AID 1347371). Further: potency means the concentration at half of the fitted maximal effect. A digest of the protocol: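 J3T dog glioma cells, 500 per well, treated 72 h at 37C with compounds (11-point qHTS); viability from ATP content by CellTiterGlo luminescence; bortezomib titration as control.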
Experiment [20] in a line: OV-KATE Cancer Cell Toxicity qHTS against the NCATS CANVASS Library (AID 1347345). Further: potency means the concentration at half of the fitted maximal effect. In a few lines:
as §1

Sequence of Luciferin 4-monooxygenase (Photinus pyralis) (P08659 whole entry, looked up): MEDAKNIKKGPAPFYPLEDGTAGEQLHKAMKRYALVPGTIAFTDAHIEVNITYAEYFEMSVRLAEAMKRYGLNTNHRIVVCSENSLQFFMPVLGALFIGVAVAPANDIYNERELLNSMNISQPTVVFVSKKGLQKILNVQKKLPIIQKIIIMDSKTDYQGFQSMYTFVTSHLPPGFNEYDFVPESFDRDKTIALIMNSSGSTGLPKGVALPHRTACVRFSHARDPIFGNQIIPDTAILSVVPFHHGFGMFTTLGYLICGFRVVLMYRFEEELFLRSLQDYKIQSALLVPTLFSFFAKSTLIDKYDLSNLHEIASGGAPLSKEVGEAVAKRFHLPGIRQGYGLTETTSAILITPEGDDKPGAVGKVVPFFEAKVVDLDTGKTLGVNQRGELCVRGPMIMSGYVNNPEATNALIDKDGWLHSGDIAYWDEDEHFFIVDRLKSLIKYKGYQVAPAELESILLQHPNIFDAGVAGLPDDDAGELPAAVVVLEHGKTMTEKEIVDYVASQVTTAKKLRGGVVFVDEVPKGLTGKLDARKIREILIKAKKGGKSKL

With `C/C(=C\[C@H](C)C(=O)/C=C/CC1CC(=O)NC(=O)C1)[C@@H]1OC(=O)CCCC/C=C/[C@H](O)[C@@H](O)[C@@H]1C`, the Potency entry in experiment [1], in [4], in [5], in experiment [7], in [9] and in [12] was “inactive” in each case. The Potency entry in experiment [14] is “inactive”. The Potency in experiment [2] was 10.5 µM (active); in experiment [3], 23.5 µM (active); in experiment [6], 13.2 µM (active); in [8], 5.9 µM (active); in [10] it was 23.4 µM (active); in [11], 11.8 µM (active). The Potency in experiment [15] was 4.67 µM (active); in experiment [16] it was 19.3 µM (active). Besides, the compound was called inactive in experiment [13] and in experiment [17].

On to `CO[C@@H]1[C@H](O)[C@@H](C)O[C@@H](OC[C@@H]2C(C)OC(=O)/C=C/[C@H](C)C(O[C@@H]3O[C@H](C)CC4(OC(=O)O[C@@H]4C)C3O)[C@@H](C)CC(C)C(=O)/C=C/[C@H]3OC23)[C@@H]1OC` (some centres undefined), for which the Potency entry in [1], in [18], in experiment [4], in experiment [5], in experiment [7] and in [9] was “inactive” throughout. The Potency result in experiment [12] and in experiment [14] was “inactive” throughout. The Potency in [2] is 11.8 µM (active); in [3], 20.9 µM (active); in experiment [6] it was 16.6 µM (active); in experiment [8], 16.6 µM (active); in experiment [10], 16.6 µM (active); in [19], 13.2 µM (active). In addition, the Potency is 18.8 µM (active) in [11], 3.71 µM (active) in [15] and 8.6 µM (active) in [16]. Moreover, the compound was classed as inactive in experiment [13] and in experiment [17].

`C=C1C(=O)O[C@H]2[C@H]1CCC(C)=C1CC[C@@](C)(O)[C@@H]12`: the Potency was 11.8 µM (active) in experiment [20]; 14.9 µM (active) in experiment [1]; 4.18 µM (active) in [2]; 9.35 µM (active) in experiment [3]; 23.5 µM (active) in experiment [5]; 26.4 µM (active) in experiment [6]. The Potency was 16.6 µM (active) in [8]; 27.3 µM (active) in [12]; 34.3 µM (active) in experiment [14]; 0.186 µM (active) in experiment [15]; 2.72 µM (active) in [16]. Besides, the Potency result in experiment [18], in experiment [4] and in [7] was “inactive” in each case. In addition, the compound was classed as inactive in experiment [13] and in experiment [17].

With `C=C[C@@](C)(O)CC[C@@H]1[C@@]2(C)CCCC(C)(C)[C@@H]2CC[C@@]1(C)O`, the Potency entry in experiment [20], in [2], in experiment [18], in experiment [4], in experiment [7] and in [8] was “inactive” throughout. The Potency result in experiment [9], in experiment [10], in experiment [19], in experiment [11], in [12] and in [15] was “inactive” in each case. The call in [13] and in experiment [17] was inactive.

Regarding `COc1ccc([C@@H]2c3cc4c(cc3C[C@H](C)C2C)OCO4)cc1OC` (some centres undefined), the Potency result in experiment [20], in experiment [18], in experiment [4], in [7], in [9] and in experiment [19] was “inactive” in each case. The Potency entry in experiment [12], in [15] and in [16] was “inactive” in each case. Moreover, the results for the Potency in experiment [2] and in experiment [5] were 10.5 µM (active) and 3.72 µM (active), respectively. Also, in experiment [17], the call was inactive.

Turning to `C/C(=C\[C@@H](C)CC/C=C/CC/C=C/C(=O)O)[C@H](O)[C@H](C)C(=O)CCCC1CC(=O)NC(=O)C1`, the Potency entry in [20], in experiment [1], in experiment [2], in experiment [3], in [18] and in experiment [5] was “inactive” throughout. The Potency entry in experiment [7], in experiment [9], in [10], in [19], in experiment [11] and in experiment [12] was “inactive” throughout. The Potency result in [14], in experiment [15] and in experiment [16] was “inactive” throughout. In addition, the compound was classed as inactive in [17].
